The full list was thinned out, with hits kept by preference.
TbPYK inhibitor: qHTS of Trypanosoma Brucei Inhibitors. AID 624173, 2012. 410,000 compounds, 0.12% hits. pyruvate kinase (Trypanosoma brucei), Q57TT1. Potency, µM (highest dose often 76.8 µM), for inactives: at the top dose activity, negative = inhibition, actives largely listed as inhibitors. TbPYK enzyme, Kinase-Glo Plus ATP luminescence, 45 min; note: potency is the fitted concentration of half-maximal effect; % is set by controls: 0 for no effect and ±100 for the full control effect; nearly all actives have a fitted effect of over 50% in size
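Enzyme and substrate buffer are dispensed first and compound is pin-transferred. ADP at 130 uM final then starts the reaction, which runs 45 min at room temperature. Detection reagent is added for 10 min before luminescence is imaged.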
LmPK inhibitor: qHTS Assay for Inhibitors of Leishmania Mexicana Pyruvate Kinase (LmPK); purified LmPK, Kinase-Glo ATP luminescence, 1 h; Potency, µM (doses to about 57.5 µM), without a hit: at the top dose activity change, negative = inhibition, most hits filed as inhibitors; 290,000 compounds, 0.37% hits; AID 1721, 2009; note: potency is the fitted concentration of half-maximal effect; % is set by controls: 0 for no effect and ±100 for the full control effect
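Purified LmPK (0.1 nM) converted ADP (0.1 mM) to ATP with PEP (0.5 mM) in imidazole buffer pH 7.2 with KCl and MgCl2, 1 h at room temperature. ATP was read by Kinase-Glo luminescence; data normalized to uninhibited and no-enzyme controls.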
RE007 growth inh: qHTS Assay for Inhibitors of the HIV-1 protein Vpr; Potency, µM (series often up to 92.2 µM), inactives show at the top dose activity change, negative = less growth, most hits filed as inhibitors; S. pombe RE007 Vpr strain, BacTiter-Glo ATP luminescence, 24 h; 360,000 compounds, 0.21% hits; AID 651644, 2012; active = well fitted falling curve with a large enough effect; inconclusive = small, poorly fitted or top-dose-only effect; inactive = no such curve, though single readings can be large or run the other way; note: potency is the fitted concentration of half-maximal effect; % is set by controls: 0 for no effect and ±100 for the full control effect; nearly all actives have a fitted effect of over 50% in size
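Fission yeast RE007 carrying one integrated HIV-1 vpr copy, seeded at OD 0.01 in PMG+AL medium with 23 nL pinned compound. Grown 24 h at 30 degrees; viability read by BacTiter-Glo luminescence after 5 min.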
Giardia FBPA inh: qHTS Assay for Inhibitors of Fructose-1,6-bisphosphate Aldolase from Giardia Lamblia | A8B2U2 | purified Giardia FBPA | Potency, µM (highest dose often 59.6 µM), for the others: at the highest dose activity, negative = inhibition, hits mostly inhibitors | 290,000 compounds, 0.71% hits | AID 2451, 2010; note: potency is the fitted concentration of half-maximal effect; % is set by controls: 0 for no effect and ±100 for the full control effect; nearly all actives have a fitted effect of over 55% in size
Target sequence (A8B2U2 whole entry, looked up): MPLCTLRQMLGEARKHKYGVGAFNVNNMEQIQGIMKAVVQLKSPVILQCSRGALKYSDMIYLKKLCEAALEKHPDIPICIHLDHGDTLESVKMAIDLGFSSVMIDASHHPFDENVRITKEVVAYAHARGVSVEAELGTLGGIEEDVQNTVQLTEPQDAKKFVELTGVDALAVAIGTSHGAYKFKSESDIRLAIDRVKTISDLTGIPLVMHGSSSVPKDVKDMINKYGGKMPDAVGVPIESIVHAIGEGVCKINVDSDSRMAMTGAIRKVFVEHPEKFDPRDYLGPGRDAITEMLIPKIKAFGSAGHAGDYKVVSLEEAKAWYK
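40 nM FBPA preincubated 10 min at RT with compound (up to 57.5 uM final), then substrate plus GAPDH/TPI/NAD/arsenate coupling and diaphorase/resazurin added. Fluorescence read after 20 min at RT, 525/598 nm.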
Cycloheximide cs: Cycloheximide Counterscreen for Small Molecule Inhibitors of Shiga Toxin; cell reporter, cycloheximide protein synthesis inhibition counterscreen; 300,000 compounds, 12% hits; AID 2314, 2010; max response, %; in the data active = max response mostly above about 13%, no sharp cut-off; inactive = mostly below about 14%; note: read at 38.3 µM for the half of the compounds with a filed dose; 0% is about no effect
Shiga toxin inh: A qHTS for Small Molecule Inhibitors of Shiga Toxin; inhibition, % at 38.7 µM; 290,000 compounds, 9.2% hits; Vero cells, Shiga toxin protein synthesis inhibition reporter; AID 2315, 2010; in the data active = inhibition mostly above about 28%, no sharp cut-off; inactive = mostly below about 43%; note: 0% is about no effect
An asterisk follows results filed as active; i = inactive; ? = inconclusive; . = not tested or not shown; [ ] = dose if it differs, or a comment. Unless noted, calls come from the whole dose curve; as a rule, active = well fitted curve in the direction sought with a large enough effect; inconclusive = small, poorly fitted or top-dose-only effect, or another doubt; inactive = no such curve, though single readings can be large; an effect the other way counts as inactive or inconclusive.

SMILES	TbPYK inhibitor	LmPK inhibitor	RE007 growth inh	Giardia FBPA inh	Cycloheximide cs	Shiga toxin inh
Clc1ccc(-c2nnc(NCc3ccccc3)c3ccccc23)cc1	3%	1%	-9%	3%	2	12
CC(=O)Nc1ccc(S(=O)(=O)N2CCN(C(=O)c3ccco3)CC2)cc1	-10%	-2%	7%	4%	21*	-5
S=C(NCC1CCCO1)N1CCN(c2ccccc2)CC1 (centres undefined)	2%	-10%	5%	6%	-3	-5
Nc1ccc(Br)cc1-c1nc2ccccc2[nH]c1=O	-1%	5%	-2%	1%	20	75*
S=C(Nc1ccccc1)N1N=C(c2cccs2)CC1c1cccs1 (centres undefined)	-22%	1%	-8%	-7%	7	20*
Cc1ccccc1C(=O)c1c[nH]c(C(=O)NCC2CCCO2)c1 (centres undefined)	3%	-1%	0%	4%	-2	-1
O=C(COC(=O)c1ccccc1Nc1ccc(SC(F)F)cc1)NCc1ccco1	-4%	2%	9%	1%	33*	63*
CCC(Oc1ccc(F)cc1)C(=O)N1CCCCCCC1 (centres undefined)	-22%	-2%	-23%	0%	-2	-4
O=C(O)C(=O)/C(=C\c1ccc([N+](=O)[O-])cc1)c1ccc2ccccc2n1	-4%	-3%	14%	-26%	27*	49*
O=C(NNC(=O)c1ccccc1O)c1ccc(Cl)cc1	4%	1%	-15%	7%	33*	48*
O=c1c(Br)c(N2CCOCC2)cnn1-c1ccccc1	6%	3%	8%	5%	18*	92*
C[C@@]1(C(NC(=O)c2ccccc2)c2ccc(-c3ccccc3)cc2)C[C@H]1C1CCCCC1 (some centres undefined)	.	.	.	-1%	.	.
O=C(NCCc1ccc(Cl)cc1)c1ccc2c(c1)N(Cc1cccc(Cl)c1)C(=O)c1ccccc1S2(=O)=O	2%	.	.	.	.	.
O=C(NCCn1ccc2ccccc21)c1ccc(Cl)cc1	5%	.	.	.	.	.
O=C(c1cc(-c2ccccc2)on1)N1CCCCCC1	-5%	2%	-8%	1%	29*	71*
COc1ccc(C(=O)c2c(N)c(-c3nc(-c4ccccc4)cs3)c3ccccn23)cc1	0%	.	.	.	.	.
CCOc1ccc(NC(=O)Nc2cc(C(C)C)ccc2C)cc1	.	-2%	.	6%	2	4
Cc1ccc(Cn2c(=O)c3ccccc3n3c(-c4ccccc4)nnc23)cc1	4%	.	.	.	.	.
Cc1nn(C)c(C)c1CNC(=O)Nc1ccc2c(c1)OCO2	11%	0%	-4%	1%	37*	65*
O=C(/C=C/c1c[nH]c2ccccc12)c1cccc2ccccc12	4%	3%	5%	-28%	28*	37*
O=C(NCC1CCCO1)c1ccc(N2CCCCC2)c([N+](=O)[O-])c1 (centres undefined)	3%	1%	-12%	-1%	43*	45*
COc1ccc(CC(=O)Nc2nc(-c3ccc(F)c(F)c3)cs2)cc1	-6%	3%	2%	0%	-7	-9
COc1ccc(N2CCN(CCCNC(=O)c3cnn(-c4ccc(C)cc4)c3-n3cccc3)CC2)cc1	2%	.	.	.	.	.
O=C(c1ccco1)N1CCN(c2nc3ccccc3n3nnnc23)CC1	-8%	-5%	-9%	6%	24*	36*
FC(F)(F)c1cnc(-c2cnc3c(-c4ccc(Cl)cc4)cnn3c2)c(Cl)c1	3%	3%	-17%	1%	-2	14
O=C(Nc1ccc(F)c([N+](=O)[O-])c1)c1ccc2c(c1)C(=O)OC2=O	.	-8%	.	0%	2	-12
COc1ccc(-c2nnc(SCC(=O)NC(=O)Cc3ccccc3)n2C)cc1	-19%	.	13%	.	.	.
CCOC(=O)C1Oc2ccccc2C(c2ccc(C)cc2)=C1C(=O)OC (centres undefined)	1%	.	-15%	1%[89.2 µM]	19*	i
COc1ccc(/C=N\NC(=O)c2ccc(F)cc2)cc1COc1ccccc1C(N)=O	-2%	-1%	-1%	.	4	-15
CCOC(=O)N/N=C\c1ccc(OC(=O)c2ccc3c(c2)OCO3)cc1	-2%	-4%[11.5 µM]	-26%	-13%	42*	35

Screens deposited in PubChem BioAssay by National Center for Advancing Translational Sciences (NCATS).
